TrxR1 substrate = qHTS Assay for Substrates of Mammalian Selenoprotein Thioredoxin Reductase 1 (TrxR1): qHTS | Thioredoxin reductase 1, cytoplasmic (Rattus norvegicus), O89049 | purified TrxR1 substrate turnover, NADPH consumption readout | Potency, µM (highest dose often 114 µM), for the others: at the top dose activity change, negative = substrate turnover | hit rate 0.01% among 390,000; note: potency is the fitted concentration of half-maximal effect; nearly all actives have a fitted effect of over 50% in size
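Rat TrxR1, dispensed at 90 nM, was prereduced with 400 uM NADPH (final) for 5 min at ~22 deg C, then incubated with compound 15 min before 400 uM selenite. A first-read NADPH fluorescence drop versus no-compound background flagged substrates.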
GALK inhibitor = qHTS Assay for Inhibitors of Human Galactokinase (GALK); Purified GALK, Kinase-Glo residual ATP luminescence; Potency, µM (titrated, usually from 57.5 µM), for the others: top-dose activity change, negative = inhibition, hits mostly inhibitors; hit rate 0.007% among 270,000; AID 1868, 2009; note: potency is the fitted concentration of half-maximal effect
Target sequence (P51570 whole entry, looked up): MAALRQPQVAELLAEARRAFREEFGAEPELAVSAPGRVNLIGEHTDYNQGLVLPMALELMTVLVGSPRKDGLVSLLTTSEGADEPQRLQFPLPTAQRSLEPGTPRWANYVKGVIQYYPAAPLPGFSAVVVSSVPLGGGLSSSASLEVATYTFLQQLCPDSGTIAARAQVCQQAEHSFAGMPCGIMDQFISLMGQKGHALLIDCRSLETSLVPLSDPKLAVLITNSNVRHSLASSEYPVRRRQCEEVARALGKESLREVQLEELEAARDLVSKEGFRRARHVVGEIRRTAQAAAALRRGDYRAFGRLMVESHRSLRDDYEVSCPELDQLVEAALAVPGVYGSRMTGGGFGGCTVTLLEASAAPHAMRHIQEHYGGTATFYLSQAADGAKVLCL
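Human GALK (5 nM) with 35 uM ATP and 100 uM galactose in 20 mM HEPES pH 8.0, 5 mM MgCl2, 60 mM NaCl, 1 mM DTT, 0.01% BSA. After 1 h at room temperature, leftover ATP was read by Kinase-Glo Plus luminescence.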
FBPA coupling cs = qHTS Assay for Inhibitors of Fructose-1,6-bisphosphate Aldolase from Giardia Lamblia: Coupling assay counterscreen; coupling enzyme system counterscreen, AmpLite Red fluorescence; activity change, negative = inhibition, % at 58.2 µM, hits read low; hit rate 0.67% among 290,000; AID 2472, 2010; in the data active = activity change below about -30%
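Final compound at 57.5 uM, incubated 10 min at RT with coupling enzyme reagent (glyceraldehyde-3-phosphate), then 20 min with substrate and AmpLite Red detection. Fluorescence read at 525/598 nm; tests interference with the coupling assay, not aldolase inhibition.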
rTrxR1 inhibitor = qHTS Assay for Inhibitors of Mammalian Selenoprotein Thioredoxin Reductase 1 (TrxR1): qHTS. AID 588453, 2011. Thioredoxin reductase 1, cytoplasmic (Rattus norvegicus), O89049. hit rate 1% among 390,000. Potency, µM (top dose mostly 114 µM), without a hit: top-dose activity change, negative = inhibition, actives largely listed as inhibitors. recombinant rTrxR1, NADPH fluorescence consumption, selenite substrate; note: potency is the fitted concentration of half-maximal effect; nearly all actives have a fitted effect of over 65% in size
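Rat TrxR1 (90 nM in the dispensed reagent) was pre-reduced with 400 uM NADPH for 5 min at room temperature, then incubated with compound for 15 min. After 400 uM selenite was added, NADPH fluorescence (Ex 340/Em 450 nm) was followed for 8 min.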
RORg inh = qHTS for inhibitors of ROR gamma transcriptional activity | Nuclear receptor ROR-gamma (Mus musculus), P51450 | Drosophila S2 Gal4-RORgamma UAS-luciferase reporter, 20 h | Potency, µM (top dose mostly 53.6 µM), inactives show at the top dose activity change, negative = inhibition, hits mostly inhibitors | hit rate 5.4% among 310,000 | AID 2551, 2010; note: potency is the fitted concentration of half-maximal effect; nearly all actives have a fitted effect of over 60% in size
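Luminescence from a UAS-regulated Photinus luciferase reporter in stably transfected Drosophila Schneider cells is measured; decreased signal marks ROR gamma inhibition. Fusion expression is induced by 700 uM copper sulfate for 20 hr.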
Gal4-VP16 FLuc = VP16 counterscreen qHTS for inhibitors of ROR gamma transcriptional activity. hit rate 3.5% among 310,000. Potency, µM (top dose mostly 53.6 µM), inactives show at the highest dose activity, negative = inhibition, hits mostly inhibitors. Drosophila S2 Gal4-VP16 UAS-luciferase, luminescence, 20 h;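 note: Gal4-VP16 expression switched on by copper sulfate through the metallothionein promoter; potency is the fitted concentration of half-maximal effect; nearly all actives have a fitted effect of over 50% in size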
Active calls of the source: *; ? = inconclusive; . = not tested or not shown; [ ] = remark or other dose. Hits are enriched below; roughly 5.9% of the tested compounds scored in any of these assays. Unless noted, calls come from the whole dose curve; as a rule, active = well fitted curve in the direction sought with a large enough effect; inconclusive = small, poorly fitted or top-dose-only effect, or another doubt; inactive = no such curve, though single readings can be large; an effect the other way counts as inactive or inconclusive. % is set by controls: 0 for no effect and ±100 for the full control effect.

SMILES	TrxR1 substrate	GALK inhibitor	FBPA coupling cs	rTrxR1 inhibitor	RORg inh	Gal4-VP16 FLuc
CC(C)CCNC(=O)CSc1nc2ccccc2c(=O)[nH]1	-7.4%	-0.8%	0.1	6.5%	-2.7%	11.9%
CC(C)(C)c1ccc(/C=N/NC(=S)NCc2ccccc2)cc1	-0.1%[57.1 µM]	-3.5%	-5.8	-7.8%[57.1 µM]	0.794µM*	1.12µM*
Cc1ccc(-c2nc(CS(=O)(=O)CC(=O)NC3CCCCCC3)c(C)o2)cc1	7.3%	11.3%	5.0	79.4µM*	18.6%	0.0%
CCCC(=O)NC(c1ccc(C)cc1)c1ccc2cccnc2c1O (stereo not drawn)	5.0%	1.8%	-2.2	15.4%	1.58µM*	2.24µM*
COc1ccc2[nH]c(=O)c(CNc3cccc(C)c3)cc2c1	-0.2%	2.5%	-38.9*	-4.8%	-39.7%	5.0%
COC(=O)c1ccc(CCc2cc(O)ccc2O)cc1	-15.4%	.	.	56.2µM*	.	.
CCC/C=C1\CCCOC(C(=O)NCc2ccccc2)(C(F)(F)F)C1 (stereo not drawn)	-0.6%	.	4.0	?	-35.6%	-19.0%
COc1ccc(-c2cc(C(=O)NNC(=S)NC(=O)c3c(-c4ccccc4)noc3C)[nH]n2)cc1	-10.4%	-1.1%	7.2	?	?	-22.7%
CN(CC(=O)Nc1ccc(F)c(Cl)c1)S(=O)(=O)c1ccc2c(c1)n(C)c(=O)c(=O)n2C	1.5%	-2.2%	.	12.6%	0.4%	3.2%
CCn1c(SCC(=O)c2ccc(C)cc2)nnc1-c1ccncc1	2.9%	0.8%	-6.0	18.9%	34.1%	7.4%
CC(=O)OC1CC[C@@]2(C)C(CC[C@@]3(C)C2CC=C2C4CC(C)(C)CC[C@]4(C)CC[C@@]23C)C1(C)C (stereo partly drawn)	.	.	1.4	.	-5.1%	-5.3%
C[C@H]1CN([C@@H](C)CO)C(=O)c2cccc(NC(=O)c3ccncc3)c2O[C@H]1CN(C)C(=O)Nc1ccccc1	3.5%	.	.	56.2µM*	.	.
O=S(=O)(Nc1nc2ccccc2nc1Nc1cccc(S(=O)(=O)N2CCCCC2)c1)c1ccccc1	14.7%	-4.5%	4.5	-12.3%	?	12.6µM*
C/C(CC(=O)NCc1ccccc1)=N\NC(N)=S	12.8%[57.1 µM]	1.3%	-1.0	7.2%[57.1 µM]	10µM*	-2.2%[10 µM]
CCOc1cc(/C=C2\N=C(C)OC2=O)cc(Cl)c1OCC(=O)OC	2.7%[57.1 µM]	.	.	?	.	.
Cc1ccc(C)c(NC(=O)NCc2ccccn2)c1	0.7%	3.6%	-8.2	16.5%	20.1%	-20.9%
CCN(CC)c1ccc(NC(=O)COC(=O)CCC(=O)c2cccs2)cc1	0.3%	.	.	31.4%	.	.
COc1cc(CNc2ccc3c(c2)CCC3)cc(OC)c1O	6.6%	0.0%	-4.1	0.398µM*	-39.7%	-6.6%[0.365 µM]
COc1ccc(N(C)S(=O)(=O)c2cccc(C(=O)Nc3nc4ccccc4[nH]3)c2)cc1	5.4%	11.9%	0.6	13.4%[57.1 µM]	3.98µM*	11.2µM*
Cc1ccc2c(c1)c(N=O)c(O)n2Cc1ccc(Cl)cc1	-3.0%	2.8%	2.7	3.2%	?	?
O=C(O)CCCNC(=O)OCc1ccccc1	2.3%	0.4%	-2.1	15.0%	?	6.31µM*
Fc1cc(Cl)c(OCc2noc(-c3ccsc3)n2)c(Cl)c1	1.0%	-1.8%	0.0	22.3%	-17.0%	6.6%
S=c1[nH]nc(C2CCCCC2)n1/N=C/c1ccc(Br)cc1	1.1%	-5.8%	0.0	0.9%	1.41µM*	?
Cc1ccccc1S(=O)Cc1ccc(C(=O)NCCCN2CCCCC2)o1 (stereo not drawn)	-0.4%	-4.6%	.	-5.3%	-1.4%	-1.1%
COc1cccc(-c2nnc(NC(=O)C3CCCCC3)o2)c1	6.0%	1.5%	2.7	19.4%	3.55µM*	11.2µM*
CCOc1ccccc1NC(=O)Nc1ccc2c(c1)OCO2	0.2%	2.5%	0.3	7.0%	53.2%	4.4%
COCCN(Cc1cc2cc3c(cc2[nH]c1=O)OCO3)C(=O)c1cccs1	.	-4.0%	0.4	.	6.2%	-9.6%
CC1CCN(C(=O)CN(Cc2ccc(Cl)cc2)S(C)(=O)=O)CC1	4.2%	-5.5%	0.0	29.4%	.	.
CN(C)c1ccc(NC(=S)c2ccc3ccccc3n2)cc1	1.5%	7.5%	-2.7	31.5%	6.31µM*	?
